Bioassay records as filed in PubChem BioAssay.
Hits are enriched below; roughly 4.2% of the tested compounds scored in any of these assays.
CCHF vOTU inh = blocks the CCHF virus ovarian tumor domain protease; inhibition, % at 11.5 µM; CCHFV vOTU protease, Pep-AMC fluorescence; AID 651958; actives 0.55% (n = 370,000); in the data active = inhibition above about 30%; also: 0% = vehicle wells with enzyme and 100% = no enzyme wells
Mtb betalactam = beta-lactam sensitization of Mtb H37Rv | AID 434955 | actives 0.27% (n = 330,000) | M. tuberculosis H37Rv growth with meropenem, percent inhibition | inhibition, % at 25 µM;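 also: growth measured after seven days incubation then overnight dye step; 0% = bacteria only wells and 100% = bacteria with antibiotic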
FBA Mtb inh = inhibits M. tuberculosis FBA enzyme; P9WQA3; inhibition, % at 1 µM; actives 2.3% (n = 360,000); purified M. tuberculosis FBA, fluorescence read-out; in the data active = inhibition above about 27%;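 also: 0% = vehicle and 100% = reference inhibitor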
RecA splice inh = inhibitors of M. tuberculosis RecA intein splicing | P9WHJ3 | cell-free RecA intein splicing, fluorescence | inhibition, % (no concentration beside the values) | actives 0.75% (n = 290,000) | AID 2221; in the data active = inhibition above about 30%; inconclusive = no clear call, values can overlap the other calls;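 also: 0% = vehicle wells and 100% = reference inhibitor control wells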
Target sequence (P9WHJ3 whole entry, looked up, canonical isoform): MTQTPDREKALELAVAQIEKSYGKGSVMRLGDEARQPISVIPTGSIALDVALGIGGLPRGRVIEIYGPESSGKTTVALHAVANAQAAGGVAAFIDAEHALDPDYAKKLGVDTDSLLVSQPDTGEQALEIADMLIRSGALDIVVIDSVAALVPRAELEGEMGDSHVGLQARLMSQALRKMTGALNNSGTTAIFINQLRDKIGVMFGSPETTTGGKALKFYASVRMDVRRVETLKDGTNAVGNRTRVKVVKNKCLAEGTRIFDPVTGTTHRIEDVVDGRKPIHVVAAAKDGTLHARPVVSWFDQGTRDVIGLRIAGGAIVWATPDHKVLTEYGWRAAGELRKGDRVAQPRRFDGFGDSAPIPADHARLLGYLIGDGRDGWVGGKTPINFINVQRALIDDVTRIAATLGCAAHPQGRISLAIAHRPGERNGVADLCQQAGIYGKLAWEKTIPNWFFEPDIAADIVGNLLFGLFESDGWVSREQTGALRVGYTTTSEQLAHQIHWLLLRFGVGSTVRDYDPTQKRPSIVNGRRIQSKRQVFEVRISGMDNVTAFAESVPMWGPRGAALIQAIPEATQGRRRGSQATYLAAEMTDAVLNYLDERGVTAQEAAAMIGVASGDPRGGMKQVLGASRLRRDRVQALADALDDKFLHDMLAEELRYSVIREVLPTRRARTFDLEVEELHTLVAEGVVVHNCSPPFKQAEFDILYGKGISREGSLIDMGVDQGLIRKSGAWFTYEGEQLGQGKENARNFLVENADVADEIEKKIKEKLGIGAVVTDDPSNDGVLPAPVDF
GDH-TPI inh = counter-screen for M. tuberculosis FBA inhibitors: GDH-TPI coupled enzymes; inhibition, % at 4.8 µM; actives 1.2% (n = 360,000); AID 588335; GDH-TPI coupled enzyme counterscreen, NADH absorbance; in the data active = inhibition above about 30%;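 also: 0% = DMSO wells and 100% = wells lacking the enzyme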
GFP chromo cs = counter-screen GFP chromophore formation inhibition; shares compounds with RecA splice inh; cell-free GFP chromophore formation, fluorescence; EC50, µM; actives 83% (n = 2,100); AID 434968
An asterisk follows results filed as active; ? = inconclusive; / = no result shown. Unless noted, no rule for the calls is given here.

SMILES	CCHF vOTU inh	Mtb betalactam	FBA Mtb inh	RecA splice inh	GDH-TPI inh	GFP chromo cs
COC(=O)C1=CN(CCCN2CCCC2=O)C=C(C(=O)OC)C1c1cccs1	-61	-3	21	-95	7	/
COC(=O)c1ccc(-c2ccc(C(c3c(C)[nH][nH]c3=O)c3c(C)[nH][nH]c3=O)o2)cc1	18	5	0	95*	8	0.65*
Cc1nn(-c2ccccc2)c2sc(C(=O)NCc3ccc4c(c3)OCO4)cc12	3	/	/	/	/	/
C/C(CC(=O)Nc1ccccn1)=N\NC(=O)c1cccc(C)c1	-6	2	12	41*	3	37*
Cn1c(SCC(=O)NCc2ccc(F)cc2)nc2ccccc21	-4	-2	0	31*	-7	>38
COc1cccc(-c2nc3ccccc3c(=O)o2)c1	11	17	2	5	-5	/
O=C1c2ccccc2C(=O)C12OC2c1ccc(Cl)cc1 (stereo not given)	/	1	/	72*	/	>38
Cc1cccc(NC(=S)N/N=C2/CCCCc3ccccc32)c1	2	-4	0	30*	11	>38
O=C1C(Cl)=C(N2CCOCC2)C(=O)N1c1ccccc1Cl	/	95	-1	86*	36*	5.6*
Nc1ccc(N2CCOCC2)c2nonc12	109*	0	-2	95*	-6	23*
COc1ccccc1N(C(=O)CCl)c1cn(C(C)=O)c2ccccc12	-8	96	1	51*	1	23*
Cc1nn(-c2ccccc2)c2c1C(c1ccco1)C(C#N)=C(N)O2 (stereo not given)	-2	-12	-7	68*	1	18*
Oc1ccc(NC(=S)N=Nc2c(O)[nH]c3ccc(Br)cc23)cc1	5	/	-9	67*	24	>38
COC(=O)C1=C(C)N(C)C(=NCC2CC2)NC1c1ccc(F)cc1 (stereo not given)	-9	/	/	/	/	/
Cc1cc(C)n(-c2ccc(NN=C(C#N)C#N)cc2)n1	-6	-3	1	57*	3	19*
COc1cc2c(cc1OC)C1(Nc3c-2c(Cc2ccccc2)nn3-c2ccccc2)C(=O)Nc2ccccc21 (stereo not given)	11	100	3	35*	10	>38
COc1cc(OC)c2cc(C(=O)N/N=C/c3ccccc3O)[nH]c2c1	4	0	7	4	14	/
CCC(=O)Nc1ccc2c(c1)C(=O)N(C)[C@@H]1CC[C@@H](CC(=O)NCCN3CCCCC3)O[C@H]1CO2	7	/	/	/	/	/
O=C1NC(=O)C(=Cc2ccc(Oc3ccc([N+](=O)[O-])cc3)cc2)C(=O)N1	/	4	-2	68*	14	>38
COCCCN1CCC2(CCC(c3ccccc3)CC2)C1=O (stereo not given)	1	/	/	/	/	/
COc1cccc(C(=O)N[C@@H](Cc2cccnc2)C(=O)N2CCC[C@H]2C(=O)NCc2ccccc2)c1	-7	/	/	/	/	/
COc1cc(C2C(C#N)=C(N)N(Nc3ccccc3)C3=C2C(=O)CC(C)(C)C3)ccc1OCc1ccccc1 (stereo not given)	-3	99	6	15	7	/
Cc1cc(N2CCNC[C@@H]2C)ccc1N1CC[C@@H](O)C1	17	/	/	/	/	/
O=C(NCCO)C1(C(=O)C2CC2)CC(c2ccccn2)=NO1 (stereo not given)	-4	/	/	/	/	/
CC1=C(C(=O)N(C)C)CC(CC(=O)NCc2cccc3ccccc23)C(=O)N1Cc1ccc(C(C)(C)C)cc1 (stereo not given)	9	/	-2	/	/	/
SMILES	CCHF vOTU inh	Mtb betalactam	FBA Mtb inh	RecA splice inh	GDH-TPI inh	GFP chromo cs
O=S1(=O)c2ccc(Br)cc2OC[C@@H](Cc2ccccc2)N1Cc1cn(Cc2ccc(F)cc2)nn1	-12	/	/	/	/	/
CCOC(=O)C(C#N)C(c1cccnc1)c1c(C)[nH][nH]c1=O (stereo not given)	6	12	-2	78*	6	11*
CCOC(=O)c1c(NC(C)=O)sc2c1CCC(C=NCCCN(CC)CC)=C2Sc1ccccc1	/	1	5	61*	7	0.37*
CN1/C(=C\C=C(C#N)C#N)C(C)(C)c2ccccc21	7	-3	-4	-7	9	/
C=CCN1C(=O)C2(OCCCO2)c2cc(C)ccc21	-4	1	-1	0	2	/
Cc1cc(=O)n(-c2ccccc2Cl)[nH]1	13	1	6	87*	9	18*
CC(=O)c1cccc(NC(=O)CSc2ncc(C(=O)Nc3ccccc3)c(=O)n2C)c1	4	-4	2	37*	-2	>38
COC(=O)CSc1nc2sc3c(c2c(=O)n1-c1ccc(OC)cc1)CCN(C)C3	-13	/	4	-2	20	/
COc1ccc(C2CC(=O)C3=C(C2)Nc2ncnn2C3c2ccccc2)cc1 (stereo not given)	8	-6	5	5	7	/
NC(=S)N/N=C1\c2ccccc2-c2c(C(=O)O)cccc21	1	-1	-2	1	13	/
CCCCNC(=O)C[C@H]1C[C@@]2(C(=O)OC)C(=C[C@H](C3CCCC3)O[C@@H]2C)N(Cc2ccc(Cl)cc2Cl)C1=O	18	/	/	/	/	/
CCC(C)n1c(-c2ccco2)nc2nc3ccccc3nc21 (stereo not given)	/	5	/	-42	/	/
COc1ccccc1NC(=O)C1=C(C)Nc2nnnn2C1c1ccncc1 (stereo not given)	-1	-6	2	39*	-7	>38
O=[N+]([O-])/C(C(Cl)=C(Cl)Cl)=C(/Sc1ccccc1)N1CCCCC1	-9	3	-4	34*	12	>38
O=C(CSc1nnc(-c2ccco2)n1-c1ccc(Cl)cc1)Nc1ccccc1-c1ccccc1	5	/	/	/	/	/
Nc1ccc2cn[nH]c2c1	2	-1	7	78*	3	22*
CCCCCC(=O)N/N=C/c1ccc([N+](=O)[O-])o1	16	100	6	/	11	/
COc1ccc2c(c1)[nH]c1c(=O)n(Cc3ccco3)cnc12	2	1	1	-2	14	/
CC(C)C[C@H]1C(=O)N2CCC[C@H]2[C@]2(O)O[C@](NC(=O)[C@@H]3C=C4c5cccc6[nH]c(Br)c(c56)CC4N(C)C3)(C(C)C)C(=O)N12 (stereo not given in full)	11	0	1	56*	2	>38
CCOC(=O)CSc1nnc(NCC(=O)OC(C)C)c(=O)[nH]1	-2	24	1	55*	-4	37*
COC1=C[C@H](C(=O)NCc2ccc(Br)cc2)[C@H](C)[C@@H](c2ccccc2)CC1=O	-1	/	/	/	/	/
C#C[C@]1(O)CC[C@H]2[C@@H]3CCC4=CC(=O)CC[C@@H]4[C@H]3CC[C@@]21C	7	-2	5	2	12	/
Cc1ccc(Cc2c(-c3cccc(Br)c3)nc3ccc(C)cn23)cc1	24	/	/	/	/	/
COc1cc(C(c2c(C)[nH][nH]c2=O)c2c(C)[nH][nH]c2=O)ccc1OC(C)C	2	-5	-1	97*	7	0.45*
CCOc1ccccc1NC(=O)CSc1nnc(SCc2ccccc2)s1	10	/	/	/	/	/
